Assay in all cases: DAPPL (digital affinity profiling via proximity ligation, sequencing); 10 mM Tris-HCl pH 7.5, 50 mM NaCl, 1 mM DTT, 4% glycerol, room temperature, 30 min; GST-TFs on glutathione beads, 16-mer random dsDNA library, 0.1% formaldehyde crosslink after washing; high values mean tight binding
One test addresses T1, FEV (Homo sapiens, UniProt Q99581 1-238).
T1 sequence: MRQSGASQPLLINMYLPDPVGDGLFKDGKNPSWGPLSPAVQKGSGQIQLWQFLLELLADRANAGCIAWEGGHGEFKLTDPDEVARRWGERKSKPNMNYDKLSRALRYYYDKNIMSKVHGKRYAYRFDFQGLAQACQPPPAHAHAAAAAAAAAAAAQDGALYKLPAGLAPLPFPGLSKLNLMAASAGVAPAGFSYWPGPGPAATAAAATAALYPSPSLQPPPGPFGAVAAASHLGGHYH
As to conditions: protein: recombinant; tags: N-terminal GST; dsDNA, one strand shown. In short, it runs like this: (§1)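 Human transcription factors fused to GST were expressed in yeast, captured on glutathione beads, given DNA barcodes and pooled with a GST-only negative control. Pools were incubated with 200 nmole of a 16-mer random double-stranded DNA library in Tris/NaCl/DTT/glycerol buffer at room temperature for 30 min. They were then washed, crosslinked with 0.1% formaldehyde, proximity-ligated (BsaI/T4 ligase, 1 h, 37 °C), PCR-amplified and sequenced on an Illumina NextSeq500. Binding signal is each 6-mer's read frequency for a factor divided by its frequency for the GST control.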

The target in a further test is ETV5 (Homo sapiens, UniProt P41161 1-510). Conditions: protein: recombinant; tags: N-terminal GST; dsDNA, one strand shown. The method in brief: as §1
The target in another test is HSF1 (Homo sapiens, UniProt Q00613 1-529). Conditions: protein: recombinant; tags: N-terminal GST; chain copies: 3; dsDNA, one strand shown. In short, it runs like this: as §1
For another test, the target named is T2, SPIC (Homo sapiens, UniProt Q8N5J4 1-248).
T2 sequence: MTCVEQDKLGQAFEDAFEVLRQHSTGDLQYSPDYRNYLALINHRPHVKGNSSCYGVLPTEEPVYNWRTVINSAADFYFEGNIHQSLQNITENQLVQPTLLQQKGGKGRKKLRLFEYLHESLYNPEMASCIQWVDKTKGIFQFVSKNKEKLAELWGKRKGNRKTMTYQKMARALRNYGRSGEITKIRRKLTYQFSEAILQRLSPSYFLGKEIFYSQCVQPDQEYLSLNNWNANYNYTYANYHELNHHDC
As to conditions: protein: recombinant; tags: N-terminal GST; dsDNA, one strand shown. In short, it runs like this: as §1

The next test deals with ELF4 (Homo sapiens, UniProt Q99607 1-663). As to conditions: protein: recombinant; tags: N-terminal GST; dsDNA, one strand shown. The method in brief: as §1
For a further test, the target named is T3, ELK4 (Homo sapiens, UniProt P28324-2 1-405).
T3 sequence: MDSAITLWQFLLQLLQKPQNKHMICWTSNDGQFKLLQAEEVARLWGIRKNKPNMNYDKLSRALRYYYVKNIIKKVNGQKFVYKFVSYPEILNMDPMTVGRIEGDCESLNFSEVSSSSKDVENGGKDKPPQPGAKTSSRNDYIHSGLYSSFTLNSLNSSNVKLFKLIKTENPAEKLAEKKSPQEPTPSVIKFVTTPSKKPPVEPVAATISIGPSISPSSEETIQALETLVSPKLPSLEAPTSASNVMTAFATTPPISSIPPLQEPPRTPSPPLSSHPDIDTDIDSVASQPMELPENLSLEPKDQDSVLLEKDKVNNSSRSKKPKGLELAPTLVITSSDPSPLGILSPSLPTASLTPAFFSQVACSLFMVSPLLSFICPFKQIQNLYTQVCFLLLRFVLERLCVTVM
Conditions: protein: recombinant; tags: N-terminal GST; dsDNA, one strand shown. The method in brief:
as §1

A further test addresses T4, ETV2 (Homo sapiens, UniProt O00321 1-342).
T4 sequence: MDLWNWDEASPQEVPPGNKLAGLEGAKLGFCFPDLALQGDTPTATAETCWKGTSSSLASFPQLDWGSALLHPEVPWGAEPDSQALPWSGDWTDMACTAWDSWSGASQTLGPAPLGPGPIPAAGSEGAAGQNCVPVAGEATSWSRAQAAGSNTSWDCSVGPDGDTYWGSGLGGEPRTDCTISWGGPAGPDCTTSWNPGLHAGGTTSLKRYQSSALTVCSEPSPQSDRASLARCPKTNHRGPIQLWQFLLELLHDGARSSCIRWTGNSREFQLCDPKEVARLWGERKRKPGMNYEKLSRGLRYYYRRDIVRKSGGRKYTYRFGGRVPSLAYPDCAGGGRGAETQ
Conditions: protein: recombinant; tags: N-terminal GST; dsDNA, one strand shown. The method in brief: as §1

Another test has as its target T5, ELF3 (Homo sapiens, UniProt P78545 1-371).
T5 sequence: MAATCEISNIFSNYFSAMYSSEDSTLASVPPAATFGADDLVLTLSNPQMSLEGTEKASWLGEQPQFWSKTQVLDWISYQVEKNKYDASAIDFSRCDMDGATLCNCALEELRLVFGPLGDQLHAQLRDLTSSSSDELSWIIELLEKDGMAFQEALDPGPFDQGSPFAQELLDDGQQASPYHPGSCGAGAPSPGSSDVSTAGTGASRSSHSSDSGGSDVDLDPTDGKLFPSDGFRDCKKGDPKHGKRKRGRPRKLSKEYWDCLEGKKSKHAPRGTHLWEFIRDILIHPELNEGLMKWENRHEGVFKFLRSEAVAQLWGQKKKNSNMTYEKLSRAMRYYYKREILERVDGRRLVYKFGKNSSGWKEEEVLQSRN
As to conditions: protein: recombinant; tags: N-terminal GST; dsDNA, one strand shown. In short, it runs like this: as §1

The next test deals with CRX (Homo sapiens, UniProt O43186 1-299). Conditions: protein: recombinant; tags: N-terminal GST; dsDNA, one strand shown. In short, it runs like this: as §1
Another test addresses ETV1 (Homo sapiens, UniProt P50549 1-477). As to conditions: protein: recombinant; tags: N-terminal GST; dsDNA, one strand shown. The method in brief:
as §1

The target in another test is T6, ERF (Homo sapiens, UniProt P50548 1-548).
T6 sequence: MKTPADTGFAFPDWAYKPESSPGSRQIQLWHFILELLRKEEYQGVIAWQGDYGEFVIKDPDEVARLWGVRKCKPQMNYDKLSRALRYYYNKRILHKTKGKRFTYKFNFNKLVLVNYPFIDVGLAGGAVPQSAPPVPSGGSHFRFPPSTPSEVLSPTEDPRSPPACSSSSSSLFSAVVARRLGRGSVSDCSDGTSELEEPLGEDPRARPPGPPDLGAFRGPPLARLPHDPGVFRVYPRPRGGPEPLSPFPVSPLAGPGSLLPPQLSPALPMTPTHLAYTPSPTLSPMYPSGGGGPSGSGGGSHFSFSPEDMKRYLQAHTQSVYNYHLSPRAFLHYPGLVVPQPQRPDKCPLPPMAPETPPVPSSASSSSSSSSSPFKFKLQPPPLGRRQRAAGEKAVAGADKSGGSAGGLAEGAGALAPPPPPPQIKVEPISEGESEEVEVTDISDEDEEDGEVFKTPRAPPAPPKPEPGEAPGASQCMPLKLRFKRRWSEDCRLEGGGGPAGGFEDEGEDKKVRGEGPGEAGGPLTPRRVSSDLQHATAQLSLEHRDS
As to conditions: protein: recombinant; tags: N-terminal GST; dsDNA, one strand shown. The method in brief: as §1

A further test concerns the target T7, ETV3L (Homo sapiens, UniProt Q6ZN32 1-361).
T7 sequence: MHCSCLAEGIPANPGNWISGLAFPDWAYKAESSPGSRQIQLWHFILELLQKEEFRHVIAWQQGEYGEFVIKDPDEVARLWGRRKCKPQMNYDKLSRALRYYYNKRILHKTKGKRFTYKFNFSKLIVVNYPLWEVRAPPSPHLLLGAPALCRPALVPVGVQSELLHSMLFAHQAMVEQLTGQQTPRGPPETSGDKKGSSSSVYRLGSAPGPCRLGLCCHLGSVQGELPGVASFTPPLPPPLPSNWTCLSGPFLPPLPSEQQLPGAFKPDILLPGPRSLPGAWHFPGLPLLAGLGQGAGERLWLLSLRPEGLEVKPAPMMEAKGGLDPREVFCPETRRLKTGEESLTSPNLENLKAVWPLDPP
Conditions: protein: recombinant; tags: N-terminal GST; dsDNA, one strand shown. The method in brief: as §1

A further test addresses T8, ETS2 (Homo sapiens, UniProt P15036 1-469).
T8 sequence: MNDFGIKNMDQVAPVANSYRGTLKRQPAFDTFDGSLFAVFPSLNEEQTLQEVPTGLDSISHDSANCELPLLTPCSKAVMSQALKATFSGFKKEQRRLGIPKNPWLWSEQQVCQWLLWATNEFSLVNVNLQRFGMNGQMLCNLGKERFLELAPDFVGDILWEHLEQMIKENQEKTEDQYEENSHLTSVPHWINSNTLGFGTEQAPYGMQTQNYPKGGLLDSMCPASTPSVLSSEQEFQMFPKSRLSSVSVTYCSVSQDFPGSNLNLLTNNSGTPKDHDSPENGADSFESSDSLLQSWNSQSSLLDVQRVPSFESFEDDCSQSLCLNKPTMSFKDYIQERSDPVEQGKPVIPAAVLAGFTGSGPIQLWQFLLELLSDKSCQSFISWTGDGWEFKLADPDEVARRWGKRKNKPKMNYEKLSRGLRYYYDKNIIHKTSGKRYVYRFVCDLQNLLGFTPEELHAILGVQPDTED
Conditions: protein: recombinant; tags: N-terminal GST; dsDNA, one strand shown. In short, it runs like this: as §1

A further test addresses T9, SPDEF (Homo sapiens, UniProt O95238 1-335).
T9 sequence: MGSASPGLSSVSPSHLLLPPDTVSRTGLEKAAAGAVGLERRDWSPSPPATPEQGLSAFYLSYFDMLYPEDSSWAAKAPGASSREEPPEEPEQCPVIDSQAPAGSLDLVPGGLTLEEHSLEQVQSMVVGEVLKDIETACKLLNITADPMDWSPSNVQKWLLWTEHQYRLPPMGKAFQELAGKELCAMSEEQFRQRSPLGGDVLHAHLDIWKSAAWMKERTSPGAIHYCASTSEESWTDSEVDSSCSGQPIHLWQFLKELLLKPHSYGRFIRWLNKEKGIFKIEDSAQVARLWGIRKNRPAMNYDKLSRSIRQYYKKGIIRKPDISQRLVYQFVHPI
As to conditions: protein: recombinant; tags: N-terminal GST; dsDNA, one strand shown. The method in brief: as §1

The next test concerns the target T10, ETV7 (Homo sapiens, UniProt Q9Y603 1-341).
T10 sequence: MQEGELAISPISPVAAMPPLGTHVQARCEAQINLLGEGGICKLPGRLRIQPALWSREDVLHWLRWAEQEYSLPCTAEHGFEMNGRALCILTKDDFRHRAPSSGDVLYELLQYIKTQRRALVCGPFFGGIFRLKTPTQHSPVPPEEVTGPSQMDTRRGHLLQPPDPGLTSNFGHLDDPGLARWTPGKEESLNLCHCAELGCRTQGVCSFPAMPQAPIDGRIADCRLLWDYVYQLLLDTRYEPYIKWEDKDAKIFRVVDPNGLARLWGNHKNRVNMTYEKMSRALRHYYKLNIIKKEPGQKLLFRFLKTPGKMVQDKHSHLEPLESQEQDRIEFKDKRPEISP
Conditions: protein: recombinant; tags: N-terminal GST; dsDNA, one strand shown. In short, it runs like this: as §1

Another test deals with T11, ELF5 (Homo sapiens, UniProt Q9UKW6-2 1-255).
T11 sequence: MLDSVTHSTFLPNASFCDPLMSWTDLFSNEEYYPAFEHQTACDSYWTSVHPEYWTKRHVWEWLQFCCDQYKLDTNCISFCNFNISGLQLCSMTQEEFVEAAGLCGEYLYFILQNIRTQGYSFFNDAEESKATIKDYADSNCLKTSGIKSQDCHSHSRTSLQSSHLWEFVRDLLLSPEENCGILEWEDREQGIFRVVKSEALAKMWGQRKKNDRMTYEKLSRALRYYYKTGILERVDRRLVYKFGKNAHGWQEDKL
As to conditions: protein: recombinant; tags: N-terminal GST; dsDNA, one strand shown. In short, it runs like this:
as §1

The next test has as its target T12, ETV3 (Homo sapiens, UniProt P41162-2 1-143).
T12 sequence: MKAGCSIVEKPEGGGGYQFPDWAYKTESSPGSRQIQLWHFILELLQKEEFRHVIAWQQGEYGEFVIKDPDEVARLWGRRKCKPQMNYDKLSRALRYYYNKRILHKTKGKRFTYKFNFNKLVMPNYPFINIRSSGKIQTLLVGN
As to conditions: protein: recombinant; tags: N-terminal GST; dsDNA, one strand shown. In short, it runs like this:
as §1

The next test has as its target ETV6 (Homo sapiens, UniProt P41212 1-452). As to conditions: protein: recombinant; tags: N-terminal GST; dsDNA, one strand shown. In short, it runs like this:
as §1

Sequence of ETV5 (P41161 whole entry): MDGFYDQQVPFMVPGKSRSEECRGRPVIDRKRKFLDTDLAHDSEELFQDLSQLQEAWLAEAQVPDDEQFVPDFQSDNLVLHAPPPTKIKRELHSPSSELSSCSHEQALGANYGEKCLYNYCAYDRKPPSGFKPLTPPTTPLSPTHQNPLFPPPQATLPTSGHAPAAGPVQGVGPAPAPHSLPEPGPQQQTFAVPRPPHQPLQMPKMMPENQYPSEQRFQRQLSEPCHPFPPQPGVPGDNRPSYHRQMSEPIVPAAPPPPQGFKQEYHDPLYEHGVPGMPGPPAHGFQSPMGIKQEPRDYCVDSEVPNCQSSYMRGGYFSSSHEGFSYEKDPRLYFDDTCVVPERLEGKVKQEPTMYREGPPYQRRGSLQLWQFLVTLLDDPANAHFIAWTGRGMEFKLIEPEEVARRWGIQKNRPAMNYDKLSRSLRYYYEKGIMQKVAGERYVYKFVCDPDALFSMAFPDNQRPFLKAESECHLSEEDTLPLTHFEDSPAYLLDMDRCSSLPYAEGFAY
Sequence of HSF1 (Q00613 whole entry): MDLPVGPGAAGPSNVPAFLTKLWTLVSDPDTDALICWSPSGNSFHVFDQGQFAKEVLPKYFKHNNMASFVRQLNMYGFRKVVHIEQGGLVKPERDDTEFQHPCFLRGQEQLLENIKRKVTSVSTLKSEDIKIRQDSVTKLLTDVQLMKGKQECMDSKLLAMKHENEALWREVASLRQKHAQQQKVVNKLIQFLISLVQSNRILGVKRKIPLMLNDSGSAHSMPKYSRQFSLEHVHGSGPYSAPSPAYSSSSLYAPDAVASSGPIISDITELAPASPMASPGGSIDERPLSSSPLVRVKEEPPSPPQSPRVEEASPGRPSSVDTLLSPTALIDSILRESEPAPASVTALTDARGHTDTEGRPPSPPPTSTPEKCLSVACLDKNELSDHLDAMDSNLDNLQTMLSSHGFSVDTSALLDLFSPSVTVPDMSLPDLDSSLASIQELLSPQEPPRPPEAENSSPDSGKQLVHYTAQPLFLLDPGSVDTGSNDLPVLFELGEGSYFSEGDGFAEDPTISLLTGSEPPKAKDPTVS
Sequence of CRX (O43186 whole entry): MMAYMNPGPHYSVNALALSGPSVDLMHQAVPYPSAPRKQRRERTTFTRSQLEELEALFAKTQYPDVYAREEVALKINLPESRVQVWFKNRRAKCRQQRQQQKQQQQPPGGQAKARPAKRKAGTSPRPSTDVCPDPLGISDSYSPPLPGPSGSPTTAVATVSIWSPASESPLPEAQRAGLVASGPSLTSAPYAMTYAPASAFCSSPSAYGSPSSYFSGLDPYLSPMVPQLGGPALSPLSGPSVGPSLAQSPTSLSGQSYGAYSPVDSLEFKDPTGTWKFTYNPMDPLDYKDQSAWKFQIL
Sequence of ELF4 (Q99607 whole entry): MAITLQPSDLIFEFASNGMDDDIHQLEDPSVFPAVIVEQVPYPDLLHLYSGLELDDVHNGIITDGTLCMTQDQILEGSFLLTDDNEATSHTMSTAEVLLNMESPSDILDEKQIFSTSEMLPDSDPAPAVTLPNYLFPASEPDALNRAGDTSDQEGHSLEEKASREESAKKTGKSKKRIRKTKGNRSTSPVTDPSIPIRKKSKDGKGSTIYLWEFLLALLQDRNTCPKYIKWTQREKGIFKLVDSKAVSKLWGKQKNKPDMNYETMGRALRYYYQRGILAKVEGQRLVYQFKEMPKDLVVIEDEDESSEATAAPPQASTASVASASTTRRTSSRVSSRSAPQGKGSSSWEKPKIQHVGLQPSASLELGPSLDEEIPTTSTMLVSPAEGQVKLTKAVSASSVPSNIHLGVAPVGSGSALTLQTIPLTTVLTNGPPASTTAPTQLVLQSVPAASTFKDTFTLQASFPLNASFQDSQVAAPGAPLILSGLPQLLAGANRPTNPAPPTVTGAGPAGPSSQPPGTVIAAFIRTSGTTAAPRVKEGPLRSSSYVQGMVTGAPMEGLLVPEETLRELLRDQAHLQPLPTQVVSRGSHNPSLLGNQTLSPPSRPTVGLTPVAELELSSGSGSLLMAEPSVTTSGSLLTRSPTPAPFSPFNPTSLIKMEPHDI
Sequence of ETV1 (P50549 whole entry): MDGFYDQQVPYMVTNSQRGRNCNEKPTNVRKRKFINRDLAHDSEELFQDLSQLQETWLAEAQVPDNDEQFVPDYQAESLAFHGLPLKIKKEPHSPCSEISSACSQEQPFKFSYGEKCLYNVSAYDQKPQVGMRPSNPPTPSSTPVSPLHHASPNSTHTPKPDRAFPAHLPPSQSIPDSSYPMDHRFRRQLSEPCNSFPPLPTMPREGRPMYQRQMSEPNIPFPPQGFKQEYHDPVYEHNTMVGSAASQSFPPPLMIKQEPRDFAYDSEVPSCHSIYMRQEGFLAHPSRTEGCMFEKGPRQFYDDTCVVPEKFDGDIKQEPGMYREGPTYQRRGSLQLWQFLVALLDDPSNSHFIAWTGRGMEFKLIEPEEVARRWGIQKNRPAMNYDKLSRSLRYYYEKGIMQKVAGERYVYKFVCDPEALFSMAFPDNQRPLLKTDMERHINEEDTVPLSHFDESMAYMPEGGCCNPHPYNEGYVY
Sequence of ETV6 (P41212 whole entry): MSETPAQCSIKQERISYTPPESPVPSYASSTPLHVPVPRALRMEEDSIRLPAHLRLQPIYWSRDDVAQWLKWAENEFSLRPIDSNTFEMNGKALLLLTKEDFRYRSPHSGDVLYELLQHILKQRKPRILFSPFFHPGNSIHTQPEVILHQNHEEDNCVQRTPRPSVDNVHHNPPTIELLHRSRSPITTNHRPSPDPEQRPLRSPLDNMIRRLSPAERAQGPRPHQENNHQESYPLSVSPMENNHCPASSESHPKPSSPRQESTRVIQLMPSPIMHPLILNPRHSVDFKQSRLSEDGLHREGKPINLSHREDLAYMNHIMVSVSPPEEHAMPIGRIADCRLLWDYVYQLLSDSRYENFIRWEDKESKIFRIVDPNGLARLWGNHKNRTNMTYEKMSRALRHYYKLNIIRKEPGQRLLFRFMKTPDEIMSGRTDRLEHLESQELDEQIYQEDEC

Take CTCACG: the binding signal with FEV was 1.32 fold enrichment (6-mer frequency, TF over GST control); in the test with ETV5, 1.4 fold enrichment (6-mer frequency, TF over GST control); with HSF1, 1.14 fold enrichment (6-mer frequency, TF over GST control); in the test with SPIC, 1.31 fold enrichment (6-mer frequency, TF over GST control); with ELF4, 1.33 fold enrichment (6-mer frequency, TF over GST control); with ELK4, 1.35 fold enrichment (6-mer frequency, TF over GST control). Besides, the binding signal with ETV2 was 1.35 fold enrichment (6-mer frequency, TF over GST control); with ELF3 it was 1.26 fold enrichment (6-mer frequency, TF over GST control); with CRX, 1.08 fold enrichment (6-mer frequency, TF over GST control); in the test with ETV1, 1.22 fold enrichment (6-mer frequency, TF over GST control); with ERF, 1.25 fold enrichment (6-mer frequency, TF over GST control); in the test with ETV3L, 1.3 fold enrichment (6-mer frequency, TF over GST control). Also, the binding signal was 1.4 fold enrichment (6-mer frequency, TF over GST control) with ETS2; 1.26 fold enrichment (6-mer frequency, TF over GST control) in the test with SPDEF; 1.25 fold enrichment (6-mer frequency, TF over GST control) with ETV7; 1.26 fold enrichment (6-mer frequency, TF over GST control) in the test with ELF5; 1.23 fold enrichment (6-mer frequency, TF over GST control) with ETV3; 1.25 fold enrichment (6-mer frequency, TF over GST control) in the test with ETV6.

The values above are taken from article PMC7862700, “An all-to-all approach to the identification of sequence-specific readers for epigenetic DNA modifications on cytosine”.
